RN4220 kill – kills Staphylococcus aureus RN4220 | inhibition, % (concentration not given with the values) | S. aureus RN4220 growth, OD600, 16 h | 330,000 tested, 0.33% active; in the data active = inhibition above about 85%;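 also: plate controls were untreated cells for no effect and reference antibiotic for full effect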
BJeLR lethal – kills HRASV12-expressing BJeLR cells | 300,000 tested, 0.17% active | inhibition, % (no concentration beside the values) | BJeLR (HRASV12) viability, CellTiter-Glo ATP luminescence, 48 h; in the data active = inhibition above about 50%
CCHFV vOTU inh – blocks the CCHF virus ovarian tumor domain protease; CCHFV vOTU protease, Pep-AMC fluorescence; inhibition, % at 11.5 µM; 370,000 tested, 0.55% active; AID 651958; in the data active = inhibition above about 30%; also: 0% = vehicle wells with enzyme and 100% = no enzyme wells
Sa ugtP lethal – growth inhibition of S. aureus ugtP deletion strain. S. aureus RN4220 ugtP deletion, OD600 growth, 16 h. 330,000 tested, 0.54% active. AID 1259309. growth inhibition, % (test concentration not listed); in the data active = growth inhibition above about 68%;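 also: plate controls were untreated wells for no effect and antibiotic for full effect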
Mtb hypoxia inh – Mtb hypoxia fluorescent reporter inhibition. M. tuberculosis hypoxia-regulated fluorescent reporter, fluorescence. fluorescence inhibition, % (test concentration not listed). 300,000 tested, 0.1% active. AID 1159583; in the data active = fluorescence inhibition mostly above about 23%, no sharp cut-off; inactive = mostly below about 17%
RecA intein inh – blocks M. tuberculosis RecA intein splicing | P9WHJ3 | cell-free RecA intein splicing, fluorescence | inhibition, % (no concentration beside the values) | 290,000 tested, 0.75% active | AID 2221; in the data active = inhibition above about 30%;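 also: 0% = vehicle wells and 100% = reference inhibitor control wells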
Target sequence (P9WHJ3 whole entry, looked up): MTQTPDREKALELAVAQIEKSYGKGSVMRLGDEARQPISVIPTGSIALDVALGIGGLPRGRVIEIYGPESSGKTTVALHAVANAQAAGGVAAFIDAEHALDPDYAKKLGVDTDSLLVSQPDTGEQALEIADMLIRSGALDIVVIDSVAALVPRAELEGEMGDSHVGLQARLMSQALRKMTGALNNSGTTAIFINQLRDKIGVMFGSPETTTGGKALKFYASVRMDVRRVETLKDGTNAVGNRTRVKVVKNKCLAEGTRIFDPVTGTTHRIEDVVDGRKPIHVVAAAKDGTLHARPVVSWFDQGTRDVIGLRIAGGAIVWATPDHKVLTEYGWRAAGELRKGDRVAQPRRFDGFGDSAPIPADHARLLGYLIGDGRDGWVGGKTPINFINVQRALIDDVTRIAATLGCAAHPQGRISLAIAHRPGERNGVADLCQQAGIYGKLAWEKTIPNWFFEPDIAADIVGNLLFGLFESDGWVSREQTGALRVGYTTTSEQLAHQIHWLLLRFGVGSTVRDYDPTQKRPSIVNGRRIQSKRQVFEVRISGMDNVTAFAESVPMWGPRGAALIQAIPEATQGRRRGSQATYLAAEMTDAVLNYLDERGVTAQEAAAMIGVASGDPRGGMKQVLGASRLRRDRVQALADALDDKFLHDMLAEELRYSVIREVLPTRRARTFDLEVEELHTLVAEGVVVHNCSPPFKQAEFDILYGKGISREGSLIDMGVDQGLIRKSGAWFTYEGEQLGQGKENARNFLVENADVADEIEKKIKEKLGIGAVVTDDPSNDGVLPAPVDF
An asterisk follows results filed as active; nt = not tested or not shown. In the library only some 1.6% were active in any assay of this set; here they are far more common.

SMILES	RN4220 kill	BJeLR lethal	CCHFV vOTU inh	Sa ugtP lethal	Mtb hypoxia inh	RecA intein inh
O=S(=O)(CCSc1nc2ccccc2o1)c1nc2ccccc2s1	19.3	16.0	-9.3	11.4	20.8	10.8
COC(=O)C1=C(C)N(Cc2ccccc2C(F)(F)F)C(=NCc2ccc(C(F)(F)F)cc2)NC1c1cccc(C(F)(F)F)c1 (configuration not stated)	nt	nt	19.2	nt	nt	nt
Cc1[nH][nH]c(=O)c1C(c1ccc(-c2cccc(Cl)c2)o1)c1c(C)[nH][nH]c1=O	15.4	4.7	nt	44.4	16.9	96.6*
COC(=O)[C@]1(C)NC(c2ccc(-c3ccccc3)cc2)C2C(=O)N(C)C(=O)C21 (some centres not stated)	6.0	nt	nt	8.2	4.4	nt
COC(=O)c1c(NC(=O)CN2C(=O)NC3(CCCCC3C)C2=O)sc2c1CCC2 (configuration not stated)	4.0	nt	7.0	-13.5	29.1*	nt
Cc1cc(C)c2nc(C)cc(N/N=C/c3ccc(O)cc3)c2c1	nt	51.2*	-0.7	nt	nt	-8.8
NC(=O)c1oc2ccccc2c1NC(=O)c1ccc([N+](=O)[O-])o1	100.0*	-7.9	11.0	100.4*	nt	2.6
COc1ccccc1/C=C1\SC(=O)N(CCC(=O)NCCCn2ccnc2)C1=O	1.5	82.6*	11.2	7.5	4.6	1.4
CN1CCN(CCCCC(=O)c2ccccc2)CC1	4.1	5.1	0.5	3.4	nt	-0.2
Cc1cc(O)c2c(c1)C(=O)C13C(=C2O)C(=O)[C@H]2[C@@H](O)[C@@H]1[C@H]1[C@H](O)[C@@H]3C(=O)C3=C(O)c4c(O)cc(C)cc4C(=O)C312 (some centres not stated)	97.7*	nt	nt	97.2*	nt	nt
C[C@@]12C(=O)N(c3cccc(F)c3)C(=O)N1C(c1ccc(Cl)cc1)C1C(=O)N(C3CCCCC3)C(=O)C12 (some centres not stated)	-3.9	nt	nt	-7.7	5.2	nt
CC(C)N(CC(=O)Nc1ccc(Cl)cc1C(F)(F)F)C(=O)CCl	2.5	-6.1	-18.6	-8.8	0.8	59.1*
Cn1cnc([N+](=O)[O-])c1Sc1nnc(-c2cccnc2)n1C	6.1	-5.2	-6.3	2.1	8.6	38.7*
COc1ccc(OCc2cccc(C(=O)O)c2)cc1	-9.5	41.6	-8.4	-3.8	3.3	-1.1
COc1cccc(C(=O)CC(=O)C(=O)Nc2ccc(C)cc2Cl)c1	77.1	1.5	14.4	86.9*	6.9	10.2
Cc1nc2cc(C(=O)NCc3ccc4c(c3)OCO4)ccc2n1-c1ccc(Br)cc1	-16.3	9.2	-3.0	95.5*	0.2	0.3
COC(=O)Nc1nn(-c2ccc(C)cc2)c(=O)c(C#N)c1C	7.4	-8.8	1.2	4.7	20.4	19.4
COc1cc2c(cc1OC)C1C(=O)c3ccc4c(c3OC1CO2)CC(C(C)(C)O)O4 (configuration not stated)	4.6	nt	nt	-0.6	16.1	nt
Cc1ccccc1NC(=O)CSc1ccc(-c2ccccn2)nn1	1.7	-0.1	-2.9	11.6	39.5*	-2.0
CCN(CC)c1ccc(C(=C2C=CC(=[N+](CC)CC)C=C2)c2ccc(N(CC)CC)cc2)cc1	45.1	nt	25.6	36.3	100.2*	nt
Oc1[nH]c(N=C2N=c3ccccc3=N2)c2ccccc12	4.6	53.5*	4.4	20.5	19.6	16.2
CCCCCCCCCCn1c2c(c(=N)c3c1CCC3)CCC2	100.3*	56.2*	13.8	100.2*	13.2	31.7*
COc1cccc(-n2nc(C(N)=O)c(O)cc2=O)c1	-0.6	-3.7	-0.5	-1.6	-6.7	-0.7
CN1CCc2nc(SCC(=O)Nc3cccc(F)c3)c(C#N)c(-c3cccs3)c2C1	-1.0	-5.4	-11.4	-11.4	-9.4	28.5
Cc1ccc(-c2nnc(SCC(=O)Nc3ccccc3F)o2)cc1	4.5	55.9*	-0.8	10.2	nt	3.9
SMILES	RN4220 kill	BJeLR lethal	CCHFV vOTU inh	Sa ugtP lethal	Mtb hypoxia inh	RecA intein inh
CC(C)(C)c1cc(NC(=O)CCl)n(-c2ccccc2)n1	4.0	0.4	0.8	2.3	24.4	38.1*
CC(C)(C)n1[nH]c2c3c(ccc2c1=O)C(=O)c1ccccc1C3=O	74.7	-5.7	4.0	60.7	9.1	6.1
CC(=O)N1CCN(c2ccc(NC(=O)C=Cc3ccccc3)cc2)CC1	5.7	nt	nt	7.7	4.2	nt
COc1cc(NC(=O)COC(=O)CNC(=O)c2ccc(C)s2)cc(OC)c1	4.3	7.3	1.3	-3.5	5.7	5.7
CC(=O)c1ccccc1OCCOCCOCCOc1ccccc1C(C)=O	15.3	55.3*	8.8	6.8	4.5	-2.2
CO/N=C/CC(=O)c1ccc(-c2ccccc2)cc1	nt	-6.9	12.2	nt	nt	-5.5
CCOC(=O)C1C2COc3ccc(C)cc3C2N2C(=O)c3cc(OC)c(OC)cc3NC(=O)[C@@]12C (some centres not stated)	4.0	nt	nt	0.6	5.7	nt
Cc1cc(C)n(-c2ccc(C(=O)O)cc2)n1	3.4	-8.8	2.6	-0.6	9.0	-1.2
CCCCc1ccc(NC(=O)COCC)cc1	-1.6	-2.0	3.2	1.4	nt	-2.0
C=CCn1c(=O)c(C(=O)NCc2ccc(Cl)cc2)c(O)c2ccccc21	10.7	-0.8	-1.7	50.5	4.5	-2.6
CCOC(=O)C1=C(CC)Nc2ccccc2N=C1NC(=O)c1cc(C)on1	4.1	nt	-2.1	2.0	-6.1	nt
O=C1C2C(c3ccc(Cl)cc3)N3C(=O)N(c4cccc(F)c4)C(=O)[C@@]3(Cc3ccccc3)C2C(=O)N1C1CCCCC1 (some centres not stated)	-1.0	nt	nt	-23.3	12.8	nt
O=C(Nc1cccnc1Cl)c1ccc(Cl)cc1	4.9	-0.4	-12.2	15.2	2.1	-2.1
C/C(=N\Nc1ncc(Cl)cc1Cl)c1ccc(OC(F)F)cc1	nt	-13.0	-3.3	nt	nt	-1.5
O=[N+]([O-])c1ccc(O)c(C2=NNC(c3ccccc3F)C2)c1 (configuration not stated)	91.8*	16.7	-10.9	93.8*	13.7	0.6
C=CCN=C1NC(c2ccccc2)C(C(=O)OC)=C(C)N1Cc1cccc(C(F)(F)F)c1 (configuration not stated)	nt	nt	-1.8	nt	nt	nt
CN1CCN(CCCC(=O)c2ccc(C3CCCC3)cc2)CC1	-3.2	-4.2	-11.0	85.4*	13.6	1.3
NS(=O)(=O)c1ccc(NC(=S)NC(=O)C2CCCCC2)cc1	4.9	nt	23.9	88.9*	12.6	0.2
Cc1ccc(C)c(N2CCN(C(=O)c3ccc(CS(=O)Cc4ccc(Cl)cc4)o3)CC2)c1 (configuration not stated)	-2.9	8.3	18.9	49.0	1.8	1.2
Oc1ccc(C=Nc2ccc3ncccc3c2)c(O)c1	nt	-0.3	nt	nt	nt	52.7*
O=c1[nH]nc(Cc2ccc(-c3cccc(Cl)c3)o2)c2ccccc12	-1.2	2.1	-9.6	-3.7	4.9	0.1

Source: PubChem BioAssay (several laboratories)
